A selection: hits, their analogues and other compounds. The true share with any hit is near 4.6%.
D1 antag – Antagonist of Human D 1 Dopamine Receptor: qHTS | actives 3.2% (n = 360,000) | activity change, negative = inhibition, % at 10 µM | HEK293 TREx D1 cells, calcium flux, dopamine EC80; stronger effect = lower value | D(1A) dopamine receptor (Homo sapiens), P21728; in the data active = activity change below about -30%
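HEK293 T-REx cells expressing inducible, force-coupled D1 receptor; no-wash Ca dye, 30–90 min RT. Cmpd → 180 s read at 1 Hz → EC80 DA → 180 s read.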
D1 agonist – Allosteric Agonists of the Human D1 Dopamine Receptor: qHTS. actives 1% (n = 360,000). activation, % at 2 µM. AID 504660, 2011. D(1A) dopamine receptor (Homo sapiens), P21728. HEK293 T-REx D1 cells, calcium flux, agonist mode
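Agonism was scored from calcium flux recorded over 180 s (1 read/s) after pintool compound addition, following a 10-cycle baseline. Cells were inducible force-coupled HEK293 TREx D1, plated overnight at 30 C and loaded with no-wash calcium dye.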
TRHR agonist – qHTS for Small Molecule Agonists and Allosteric Enhancers of Human TRH Receptor: Primary Screen for Agonists. Thyrotropin-releasing hormone receptor (Homo sapiens), P34981. TRHR cells, calcium flux fluo-8, FDSS agonist mode. activation, % at 2 µM. actives 0.18% (n = 360,000). AID 493084, 2011
Target sequence (P34981 whole entry, looked up): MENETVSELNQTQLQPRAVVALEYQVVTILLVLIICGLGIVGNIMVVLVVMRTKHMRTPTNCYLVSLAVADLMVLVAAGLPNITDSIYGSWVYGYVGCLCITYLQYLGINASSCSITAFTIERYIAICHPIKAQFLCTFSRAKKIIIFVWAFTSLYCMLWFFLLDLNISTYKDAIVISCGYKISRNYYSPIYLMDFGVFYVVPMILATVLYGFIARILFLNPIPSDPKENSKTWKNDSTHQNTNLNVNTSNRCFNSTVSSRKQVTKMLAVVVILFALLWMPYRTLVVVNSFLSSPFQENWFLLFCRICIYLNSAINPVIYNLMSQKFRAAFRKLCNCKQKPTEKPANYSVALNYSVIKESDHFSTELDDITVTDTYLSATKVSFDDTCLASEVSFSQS
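TRHR-expressing cells, plated overnight in medium with 10% serum, were loaded with fluo-8 calcium dye at room temperature. After a 10 s baseline, library compound was pin-added and calcium release was recorded kinetically (ex 480/em 530) as agonist response.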
Epigenetic derep – Quantitative High-Throughput Screen for Regulators of Epigenetic Control | murine LDR cells, GFP reporter derepression, 30 h | AID 1865, 2009 | actives 0.2% (n = 280,000) | Potency, µM (series often up to 53.9 µM), most hits filed as activators; active = well fitted activation curve with a large enough effect; also: nearly all actives have a fitted effect of over 60% in size
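Derepression of a silenced CMV-GFP reporter in murine LDR cells is scored by enumerating GFP-positive cells with a laser-scanning microplate cytometer after 30 hours of treatment at 37 C.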
D1 potentiator – Potentiators of Human D1 Dopamine Receptor: qHTS; D(1A) dopamine receptor (Homo sapiens), P21728; HEK293 TREx D1 cells, calcium flux, dopamine EC20 potentiation; potentiation, % at 10 µM; actives 0.036% (n = 360,000); in the data active = potentiation above about 30%
TRHR enhancer – qHTS for Small Molecule Agonists and Allosteric Enhancers of Human TRH Receptor: Primary Screen for Enhancers; TRHR cells, fluo-8 calcium fluorescence, EC20 TRH enhancement; enhancement, % at 2 µM; actives 0.66% (n = 360,000); AID 493056, 2011; in the data active = enhancement above about 30%
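TRHR-expressing cells loaded with fluo-8 calcium dye were read kinetically (ex 480/em 530) during compound addition, then stimulated with an EC20 of TRH (10 nM final). Enhancement of the Gq-mediated intracellular calcium response was scored.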
Each line names hits and unclear results; the compound was inactive in the other large screens. Rule as the data show it, unless noted: active = activation above about 30%; inactive = the rest.

C/C(=N\NC(=O)c1nn(C)c(C)c1Br)c1ccc(NC(=O)c2ccoc2C)cc1	TRHR enhancer 31
COc1ccc(C2=C(C(C)=O)Sc3nnc(-c4ccc(C)cc4)n3N2C(C)=O)cc1OC	none (no result: D1 antag)
O=S(=O)(NCCc1nnc2ccc(SCc3cccc(Cl)c3)nn12)c1ccccc1	none
Cc1ccc(CNC(=O)C(C(C)C)N2Cc3ccccc3C2=O)cc1 (centres undefined)	none
Cc1ccc(NC(=O)C(C)c2cccc(C(=O)c3ccccc3)c2)cc1O (centres undefined)	D1 antag -32
Cc1cc(/C=N/NC(=O)c2cccs2)c(C)n1-c1ccccc1	D1 antag -39.0
Cc1nc2ccc([N+](=O)[O-])cc2c(=O)n1Cc1cccc(Br)c1	none (no result: Epigenetic derep)
CC(=O)c1ccc(N2CCN(C(=O)CCC(=O)Nc3ccc4nc(N5CCN(C)CC5)cc(C)c4c3)CC2)cc1	D1 antag -36.5 (no result: Epigenetic derep)
CCOc1cc(CNCc2cccs2)ccc1OCC(=O)NC(C)(C)C	none
O=C(c1cc(C2CC2)nn1-c1ccccc1)N1CCN(c2ccc(O)cc2)CC1	TRHR enhancer 30 (no result: Epigenetic derep)
CCOC(=O)COc1ccc2c(=O)c(-c3ccc(OC)c(OC)c3)c(C(=O)OCC)oc2c1	D1 antag -45
CCOc1ccccc1C(=O)NC1CC2CCCC(C1)N2Cc1ccc(C)cc1 (centres undefined)	D1 antag -51 (no result: Epigenetic derep)
Cc1nc2ccc(NS(=O)(=O)c3ccc(F)c(F)c3)cc2s1	none (no result: Epigenetic derep)
COc1cc(C)ccc1OCCSc1nnc(-c2cccs2)o1	none
O=C(CCC1N=C2c3ccccc3N=C(SCC(=O)Nc3ccccc3F)N2C1=O)NCc1cccs1 (centres undefined)	D1 antag -38
C#Cc1ccc(C(=O)NCc2ccc(N3CCCC3=O)cc2)cc1	D1 antag -32
CN1CCN(S(=O)(=O)c2ccc(NC(=O)Nc3cccc(Cl)c3)cc2)CC1	D1 antag -48
CC(=O)Nc1cc[n+](CC(=O)c2ccc(Cl)cc2)cc1	D1 antag -33
CCCN1C(C(=O)c2ccccc2)=C(OC(=O)COc2ccc(C)cc2)c2ccccc2S1(=O)=O	none
COc1cc(C(C)=O)ccc1OCC(O)CN1CCN(c2ccc(C)cc2C)CC1 (centres undefined)	D1 antag -38.7 (no result: Epigenetic derep)
O=c1cc(N2CCOCC2)[nH]c(=O)n1-c1ccc(Br)cc1	none
CCN1CCN(CCCNC(=O)C2CCCN(c3nc4c(C)cc(C)cc4s3)C2)CC1 (centres undefined)	D1 antag -35 (no result: Epigenetic derep)
CC(=O)N1N=C(c2ccc(NS(=O)(=O)c3ccccc3)cc2)CC1c1ccco1 (centres undefined)	D1 antag -36 (no result: Epigenetic derep)
Cc1cccc(CCn2c(=O)c3ccccc3n(Cc3ccccc3C)c2=O)c1	none
O=C(O)c1ccc2c(c1)C(=O)N([C@H](Cc1ccc(-c3ccccc3)cc1)C(=O)O)C2=O	D1 antag -35 (no result: Epigenetic derep)
Cc1ccc(CNC(=O)c2ccc(OCC3CCCO3)cc2)cc1 (centres undefined)	D1 antag -71
COc1ccccc1-c1nnc(C2CCN(S(=O)(=O)c3ccc([N+](=O)[O-])cc3)CC2)o1	D1 agonist 37 (no result: Epigenetic derep)
COCc1ccc(C(=O)N2CCCC(C(=O)c3ccc(SC)cc3)C2)s1 (centres undefined)	D1 antag -36 (no result: Epigenetic derep)
O=C(NCC(c1ccco1)S(=O)(=O)c1cccs1)c1ccc(Cl)cc1 (centres undefined)	none (no result: D1 antag)
Cc1ccc(N(CC(=O)NC2CCCCC2)C(=O)c2ccc(C)s2)cc1	none
Cc1ccc(S(=O)(=O)N(C)CC(=O)N2CCCCCC2)cc1	TRHR enhancer 33.5 (no result: Epigenetic derep)
Cc1ccc(NC(=O)Cn2cc(S(=O)(=O)N3CCC(C)CC3)c3ccccc3c2=O)c(Br)c1	none
N#C/C(=C\c1ccc(O)cc1)c1nc2ccccc2o1	none
Cc1ccc(-n2c(=O)c3c4c(sc3n(Cc3ccccc3C)c2=O)CCC4)cc1C	D1 antag -72

Compound activity as filed in PubChem BioAssay.
